# Compounds with a hit are over-represented: about 7% of the library has one in this group of screens.
# DRD3 antagonist: D3 dopamine receptor (human) antagonism | P35462 | hit rate 2.5% among 360,000 | max response, negative = inhibition, % | D3R cells, DiscoveRx beta-arrestin luminescence, antagonist mode; active compounds read low; in the data active = max response below about -50%; inconclusive = no clear call, values can overlap the other calls
# Target sequence (P35462 whole entry, looked up): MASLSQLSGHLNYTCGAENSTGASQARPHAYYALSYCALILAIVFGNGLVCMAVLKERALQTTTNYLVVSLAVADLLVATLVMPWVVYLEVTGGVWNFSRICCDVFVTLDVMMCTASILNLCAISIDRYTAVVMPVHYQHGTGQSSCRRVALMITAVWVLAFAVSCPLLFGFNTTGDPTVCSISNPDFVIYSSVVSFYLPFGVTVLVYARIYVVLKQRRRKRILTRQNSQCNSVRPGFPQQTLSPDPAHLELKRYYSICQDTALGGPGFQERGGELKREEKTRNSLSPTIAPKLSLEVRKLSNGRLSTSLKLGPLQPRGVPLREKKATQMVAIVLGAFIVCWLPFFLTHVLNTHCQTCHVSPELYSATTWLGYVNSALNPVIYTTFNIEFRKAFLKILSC
#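 Cells expressing the human receptor were seeded at 1500 cells/well, incubated overnight at 37 degrees C in 5% CO2, then exposed to library compounds with dopamine controls for 90 minutes at 37 degrees C before luminescent detection.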
# a7 integrin act: activators of alpha7 integrin expression for muscular dystrophy | Potency, µM (titrated, usually from 38.3 µM), usual class: activators | AID 624291 | hit rate 0.064% among 350,000 | alpha7betagal myoblasts, beta-gal FDG fluorescence, 48 h; note: nearly all actives have a fitted effect of over 60% in size
#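 Alpha7betagal+/- myoblasts (passage 13) were plated 16-24 hr, then exposed to compounds (1:260 dilution of DMSO stock) for 48 hours at 37C. After MPER lysis, β-galactosidase reporter activity was read as FDG fluorescence (ex 480/em 540) after 30 minutes.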
# S2 tox: reduces viability in counter-screen for ATXN expression inhibitors; S2 cells (HEK-293 line with an ATXN2-luciferase reporter) viability, CellTiter-Fluor protease fluorescence, 24 h; Potency, µM (titrated, usually from 56.7 µM), hits mostly cytotoxic; hit rate 0.49% among 400,000; AID 651635; note: nearly all actives have a fitted effect of over 40% in size
# ATXN2 expr inh: ATXN2 expression inhibition | HEK-293 ATXN2-luciferase reporter, luminescence, 24 h | Potency, µM (titrated, usually from 57 µM), hits mostly inhibitors | hit rate 0.72% among 360,000 | AID 1745845; note: nearly all actives have a fitted effect of over 55% in size
#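 qHTS (up to 57 uM final) was run with 24 h compound exposure of reporter cells at 37 °C. Each well was multiplexed: SteadyGlo luminescence measured ATXN2-luciferase expression after a fluorogenic Gly-Phe-AFC viability readout (25 uM final).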
# IL1B secr inh: inflammasome signaling inhibition, IL-1 beta readout; THP-1 LPS/ATP IL-1B secretion, AlphaLISA, 16 h; active compounds read low; activity change, % at 57.5 µM; hit rate 4.7% among 360,000; in the data active = activity change below about -50%; inconclusive = mostly about -30% to -49%
#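 Secreted IL-1B measured by AlphaLISA bead assay after 16 h compound exposure of THP-1 cells; compounds (final up to 57.5 uM) added 1 h before LPS (250 ng/mL) and ATP (1.25 mM) stimulation; lower signal means less secretion.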
# DRD3 agonist: activates the human D3 dopamine receptor; D3R DiscoveRx beta-arrestin cells, luminescence, 90 min; hit rate 0.58% among 410,000; P35462; max activation, %; in the data active = max activation above about 30%
#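 Cells at 1500/well, incubated overnight, then treated with pinned compounds (dopamine as control) for 90 min at 37 degrees C. DiscoveRx reagent added for 30 - 60 minutes at room temperature; luminescence read.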
# Hits are given with their value; - = inactive; ? = inconclusive; . = no result given; [ ] = remark or other dose. Unless noted, calls come from the whole dose curve; as a rule, active = well fitted curve in the direction sought with a large enough effect; inconclusive = small, poorly fitted or top-dose-only effect, or another doubt; inactive = no such curve, though single readings can be large; an effect the other way counts as inactive or inconclusive.
SMILES,DRD3 antagonist,a7 integrin act,S2 tox,ATXN2 expr inh,IL1B secr inh,DRD3 agonist
COc1cc(OC)c(OC)cc1/C=C/c1cc(C(=O)O)c2ccccc2n1,-,?,-,.,-,-
O=C(/C=C/c1ccccc1Cl)c1ccccc(=O)c1O,-77.4,-,?,25.1µM,-96.7,-
COC(C(=O)Nc1ccc(F)cc1)c1ccccc1 (stereo not drawn),-,-,-,-,-,-
CCOc1cccc(CN2CCC(n3nccc3NC(=O)CCCc3ccccc3)CC2)c1,?,-,?,?,?,-
COc1ccc(-n2c(SCC(=O)NCC3CCCO3)nc3n[nH]c(C)c3c2=N)cc1 (stereo not drawn),-,-,-,-,-56,-
COc1cccc(Nc2nc(N)nc(CCl)n2)c1,-,-,?,?,.,-
O/N=C/c1cc2ccccc2n1Cc1ccccc1F,-53.1,-,.,.,-,-
CCN(CC(=O)NC1CCS(=O)(=O)C1)C(=O)c1ccc(S(=O)(=O)N(CC)CC)cc1 (stereo not drawn),-,-,-,.,-,-
COC(=O)c1ccc(N=NN2CCOCC2)cc1,-,-,-,-,-,-
Cc1ccc(OCC(=O)Nc2ccccc2OCc2cc(=O)n3ccccc3n2)cc1C,.,.,.,.,.,-
C/C(=N\NC(=O)Cc1ccc([N+](=O)[O-])cc1)c1cccnc1,-,-,-,-,-,-
Cc1nc2sc(C(N)=O)c(N)c2c2c1CCCC2,-,?,-,-,-95,-
O=C(CCN1C(=O)C2C3C=CC(C4CC34)C2C1=O)Oc1cccc2cccnc12 (stereo not drawn),-68,-,-,?,-,-
Cc1cc2c(cc1C)N(C(=O)CCl)CCN2C(=O)CCl,?,-,.,?,-100,-
Cc1ccccc1OCC(O)CN1CCN(CCN2C(=O)c3cccc4cccc(c34)C2=O)CC1 (stereo not drawn),-86,-,?,-,-87,-
Cc1ccc(NC(=O)CCCn2c(=O)c3cccn3c3cccnc32)c(C)c1,.,.,.,.,.,-
CC1=C(C(=O)Nc2ccc(C)cc2C)C(c2ccc(O)cc2)n2nc(SCC(=O)c3ccc(C)cc3)nc2N1 (stereo not drawn),.,.,-,-,.,-
COC(=O)CNC(c1ccccc1)c1cc(Br)ccc1NC(=O)CCN1CCOCC1 (stereo not drawn),-,-,?,.,-55.4,-
COc1ccc(/C=C/C(=O)c2ccc(O)cc2)cc1COc1ccc(F)cc1,?,-,-,?,-98,-
CCC(=O)NC(c1ccc(OC)cc1)c1c(O)ccc2ccccc12 (stereo not drawn),?,-,?,.,-,-
CC(CN1CCN(CCOCCO)CC1)CN1c2ccccc2Sc2ccc(Cl)cc21 (stereo not drawn),-117,-,?,.,-,-
CC(C)=CCC/C(C)=C/Cc1c(O)ccc(C(=O)/C=C/c2ccc(O)cc2)c1O,-,-,32µM,?,-80,-
CC1Cc2cc(S(=O)(=O)N3CCC(C(=O)Nc4ccccn4)CC3)ccc2N1C(=O)C1CCC1 (stereo not drawn),-,-,-,-,?,-
Cc1cc(C)n(-c2nc(NC(C)(C)C)nc(NC(C)(C)C)n2)n1,-62,-,-,-,-,-
CCOC(=O)N1CCC(=C(C#N)C(=O)Nc2cc(OC)ccc2OC)CC1,-,-,-,-,-,-
SMILES,DRD3 antagonist,a7 integrin act,S2 tox,ATXN2 expr inh,IL1B secr inh,DRD3 agonist
O=C(Nc1ccc(Br)cc1)c1cc([N+](=O)[O-])cc([N+](=O)[O-])c1,-,-,-,-,-101,-
CC(Nc1nc(-c2ccccc2)nc2ccccc12)c1ccccc1 (stereo not drawn),-,-,?,-,-,-
O=C(O)CNC(=O)CC12CC3CC(CC(C3)C1)C2,-,-,-,-,-,-
COc1ccc(CNCc2ccco2)cc1OCc1ccccc1,-,-,-,-,-,-
O=C(NCCCn1ccnc1)C1CC(c2cccc(Br)c2)=NO1 (stereo not drawn),-,-,-,-,-,-
COC(=O)c1ccc(NC(=O)c2cn(-c3ccccc3)nc2-c2ccncc2)cc1,-67,-,-,-,-,-
CC(C)(C)C1CCc2c(sc(NC(=O)CSc3ncn[nH]3)c2C#N)C1 (stereo not drawn),-,-,-,?,?,35.6
CCCc1cc(N2CCCC(C(=O)Nc3c(OC)cccc3OC)C2)n2ncnc2n1 (stereo not drawn),-,-,-,-,-,31
O=[N+]([O-])c1ccc2cccnc2c1,-,-,-,.,-,-
CC1CCN(CCc2nc3cc(NC(=O)COc4ccc([N+](=O)[O-])cc4)ccc3n2C)CC1,?,-,-,-,-101,-

# Assay outcomes: PubChem BioAssay, National Center for Advancing Translational Sciences (NCATS)
